The panel holds about 79,000 compounds, 15% with a hit somewhere; the sample as a whole holds those more often. No stated cut-off is given here; in the data, active means growth inhibition above about 70%; inactive means the rest.
What was measured:
[1] = NCI Yeast Anticancer Drug Screen. Data for the rad50 strain (AID 155);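 further: 0% = growth of vehicle-only cultures of the same strain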; details: S. cerevisiae rad50 strain growth inhibition; at 50.0 µM; hits give high values
Summary of the method: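 Yeast carrying a defined DNA repair defect were exposed to test compounds, and growth was compared with vehicle-treated controls to give percent inhibition.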

[2] = NCI Yeast Anticancer Drug Screen. Data for the mec2-1 strain (AID 157); details: S. cerevisiae mec2-1 strain, at 50.0 µM, hits give high values
Summary of the method: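 Mutant yeast (mec2-1) grown with compound; growth inhibition relative to vehicle control reported.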

[3] = NCI Yeast Anticancer Drug Screen. Data for the sgs1 mgt1 strain (AID 161);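 further: 0% = growth of cultures given vehicle only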; details: S. cerevisiae sgs1 mgt1 strain, at 50.0 µM, hits give high values
Summary of the method: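 Compounds are added to genetically altered yeast, and growth is compared with cultures given vehicle alone to give percent inhibition.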

[4] = NCI Yeast Anticancer Drug Screen. Data for the cln2 rad14 strain (AID 165);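 further: 0% = growth equal to vehicle treated cultures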; details: S. cerevisiae cln2 rad14 strain, at 50.0 µM, hits give high values
Summary of the method: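 Readout is yeast growth inhibition versus vehicle-treated controls, using a strain with cln2 and rad14 alterations exposed to compound.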

[5] = NCI Yeast Anticancer Drug Screen. Data for the bub3 strain (AID 167); details: S. cerevisiae bub3 mutant strain, at 50.0 µM, hits give high values
Summary of the method: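 Compounds were applied to a genetically altered yeast strain carrying a cell-cycle control defect. Growth inhibition was scored against vehicle-treated controls.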

[6] = NCI Yeast Anticancer Drug Screen. Data for the mlh1 rad18 strain (AID 175); details: S. cerevisiae mlh1 rad18 strain growth inhibition; at 50.0 µM; hits give high values
Summary of the method: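 Genetically defined yeast (DNA repair-deficient) exposed to compounds; growth inhibition determined relative to vehicle.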

Measured: growth inhibition

OCCN(CCO)c1ccc2c(c1)Cc1cc(Br)ccc1-2
inactive: [1] 1.25% | [2] 6% | [3] -4.35% | [4] -2.7% | [5] 22.5% | [6] 5.15%

Cc1cccc(C=NC23CC4CC(CC(C4)C2)C3)c1
inactive: [1] -30.4% | [2] -40.5% | [3] -40.5% | [4] -30.7% | [5] -44.9% | [6] -43.3%

CC[n+]1ccc(C#N)cc1
inactive: [1] 19.9% | [2] -3.25% | [3] 7.85% | [4] 7.9% | [5] 2.6% | [6] 16.9%

CC(=O)Oc1cc(I)cc(C(=O)O)c1
inactive: [1] -10% | [2] 9.85% | [3] -1.05% | [4] -9.15% | [5] 3.3% | [6] -10.4%

CS(=O)CC1OC2OC3C(CO)OC(OC4C(CO)OC(OC5C(CO)OC(OC6C(CO)OC(OC7C(CO)OC(OC8C(CO)OC(OC1C(O)C2O)C(O)C8O)C(O)C7O)C(O)C6O)C(O)C5O)C(O)C4O)C(O)C3O (stereo not given)
inactive: [1] -1.9% | [2] -17.4% | [3] -8.55% | [4] -21.4% | [5] -8% | [6] 10.2%

COc1cc2c[n+]3c4c(cccc4c2cc1OC)CC3
inactive: [1] 5.75% | [2] 0.55% | [3] 1.15% | [4] -2.7% | [5] 3.2% | [6] -13.7%

COC(=O)c1[nH]c(C)c(C(=O)OC)c1C
inactive: [1] -8.5% | [2] -27.7% | [3] -3.1% | [4] -5% | [5] -13.2% | [6] -12.8%

C/C(CC(C)(C)C)=N/O
inactive: [1] -24.6% | [2] -5.2% | [3] -21.8% | [4] -78.7% | [5] -14.9% | [6] -12.9%

O=C(O)C(CO)C(CO)C(=O)O (stereo not given)
inactive: [1] -12.9% | [2] -14.4% | [3] -7.05% | [4] -14.7% | [5] -22.8% | [6] -2.15%

CC(=O)OCC1OC(n2nc(/C=C/c3ccccc3)c(=O)n(-c3ccccc3)c2=S)C(OC(C)=O)C(OC(C)=O)C1OC(C)=O (stereo not given)
inactive: [1] 0.1% | [2] 20.6% | [3] 8.85% | [4] -10.3% | [5] -0.45% | [6] 31.9%

Cc1ccc(/C=N/S(=O)(=O)Cc2ccccc2)cc1
inactive: [1] -11.6% | [2] 3.8% | [3] 10.2% | [4] 4.9% | [5] 0.15% | [6] -0.15%

CCCCCCCCCCCCCCCCS(=O)(=O)N/N=C(/c1ccc(Cl)cc1)N1CCCCC1
inactive: [1] -18.2% | [2] -32.1% | [3] 3.25% | [4] 21.2% | [5] -10.2% | [6] -4.85%

CCCCCCCCCCCCCCCC[Si](Cl)(Cl)Cl
inactive: [1] -0.6% | [2] -10.7% | [3] -5.85% | [4] -22.6% | [5] 2.95% | [6] 10.1%

C=CC(=N)N
inactive: [1] 12.3% | [2] 2.4% | [3] -5% | [4] 8.45% | [5] 6.6% | [6] 7.6%

CC(C)c1ccc(/C(O)=C/C(=O)C(=O)/C=C(/O)c2ccc(C(C)C)cc2)cc1
inactive: [1] 31.4% | [2] 2.25% | [3] 1.25% | [4] 9.6% | [5] 2.5% | [6] 10.7%

Cc1cccc(N=C2NC(=O)C(CC(=O)Nc3ccc(Cl)cc3C)S2)c1 (stereo not given)
inactive: [1] 0.05% | [2] -1.9% | [3] 1.95% | [4] 3.55% | [5] 8.15% | [6] 3%

OCC(O)C1OC2CC1Nc1ccccc1N2 (stereo not given)
inactive: [1] -30.6% | [2] -21.3% | [3] 9.6% | [4] 17.3% | [5] -15.1% | [6] -12.7%

CC(=O)OCC1OC(OCC(OC(C)=O)C(OC(C)=O)C(OC(C)=O)c2cnn(-c3ccccc3)n2)C(OC(C)=O)C(OC(C)=O)C1OC(C)=O (stereo not given)
inactive: [1] 1.35% | [2] 0.2% | [3] 2.65% | [4] -15.2% | [5] 12.4% | [6] 6.5%

CC1CC(=O)Nc2nc(N)ncc21 (stereo not given)
inactive: [1] 19.4% | [2] 21.8% | [3] 15.7% | [4] -3.8% | [5] 7.75% | [6] 3.9%

CCOC1(OCC)C(=O)N(c2ccc(Cl)c(Cl)c2)C(=O)N1c1ccc(Cl)c(Cl)c1
inactive: [1] 39.2% | [2] 1.4% | [3] -5.6% | [4] 7.5% | [5] -3.65% | [6] -0.45%

COC1C(=O)c2ccccc2N1C(C)=O (stereo not given)
inactive: [1] 7.85% | [2] -2.25% | [3] -7.6% | [4] -18.2% | [5] -6.85% | [6] 1.15%

O=C=Nc1ccc(Cc2ccc(N=C=O)cc2)cc1 (tested in a mixture with another compound)
inactive: [1] -6.55% | [2] -1.5% | [3] -12.2% | [4] 8.95% | [5] -0.5% | [6] 14.3%

Cc1ccc(N=NC(C2=NC(=O)CS2)c2nc3ccccc3[nH]2)cc1 (stereo not given)
inactive: [1] -55% | [2] -31% | [3] -52.8% | [4] -44.8% | [5] -56% | [6] -73.8%

Cc1cccc(C)c1NC(=S)N1CCC(CCCC2CCN(C(=S)Nc3c(C)cccc3C)CC2)CC1
inactive: [1] -12.8% | [2] -18.6% | [3] -1.65% | [4] 15.7% | [5] 4.8% | [6] 12.2%

COCC(OC)C(Cl)C(=O)Nc1ccc(Br)cc1 (stereo not given)
inactive: [1] 14.6% | [2] 31.1% | [3] 15.2% | [4] -14.4% | [5] 28.9% | [6] 10.8%

COC(=O)C(/C(=N/NC(N)=O)C(=O)Nc1c(C)cccc1C(C)(C)C)c1nc2ccc(Cl)cc2[nH]c1=O (stereo not given)
inactive: [1] -3.9% | [2] -15.7% | [3] -7.4% | [4] 3.3% | [5] -11.2% | [6] 0.1%

COC(=O)C1C2CC3c4[nH]c5cc(OC)ccc5c4CCN3CC2CC(OC(=O)CCc2cc(OC)c(OC)c(OC)c2)C1OC (stereo not given)
inactive: [1] -3.35% | [2] -0.2% | [3] 4.25% | [4] 13.4% | [5] 14.7% | [6] 9.85%

COC1(c2ccccc2)N=C(c2ccc([N+](=O)[O-])cc2)OC1(C)C (stereo not given)
inactive: [1] 4% | [2] 1.7% | [3] 6.1% | [4] 38% | [5] -4.85% | [6] -4.8%

CCOC(=O)NCC(C)(C)C
inactive: [1] -2.4% | [2] 10.9% | [3] 6.5% | [4] -0.65% | [5] -7.9% | [6] 35.4%

CCS(=O)c1ncc2cnccn12 (stereo not given)
inactive: [1] 2.35% | [2] 1.3% | [3] 15.4% | [4] -17.8% | [5] 8.3% | [6] -18.8%

O=S(=O)(c1ccc(Br)cc1)N1CCN(S(=O)(=O)c2ccc(Br)cc2)CC1
inactive: [1] -24.4% | [2] -23.9% | [3] -35.2% | [4] -43.2% | [5] -23.4% | [6] -10.1%

COc1ccc(-c2coc3c4c(c(CC=C(C)C)c(O)c3c2=O)OC(C)(C)C=C4)cc1OC
inactive: [1] 29.9% | [2] 13.8% | [3] 10.9% | [4] 37.7% | [5] 4.1% | [6] 16.8%

CC(=O)/C(=C/N1CC(=O)NC1=S)C(=O)Nc1ccccc1
inactive: [1] -21.6% | [2] -23.2% | [3] -31.4% | [4] -0.35% | [5] -32.6% | [6] 2%

CCN(CC)C1CCC(C2c3cc4c(cc3OC(N3CCOCC3)C2C)OCO4)CC1 (stereo not given)
inactive: [1] -11.1% | [2] -18.4% | [3] -22.8% | [4] -63% | [5] 7.95% | [6] -22.4%

CC(=O)OCCn1c(=O)sc2ccccc21
inactive: [1] 3.1% | [2] 13.8% | [3] 3.2% | [4] -8.35% | [5] -10.7% | [6] -1.4%

S=C1N=C2c3ccccc3C2C(=S)S1 (stereo not given)
inactive: [1] -4.8% | [2] -12.8% | [3] 0% | [4] -24.9% | [5] 4.75% | [6] -7.25%

O=C(O)c1c(Cl)c(Cl)c(Cl)c(C(=O)O)c1Cl
inactive: [1] -2.05% | [2] 2.2% | [3] 7.25% | [4] -36.1% | [5] 5.85% | [6] 19.2%

C/C(C=C(C#N)C#N)=C\c1ccc(F)cc1
inactive: [1] 14.9% | [2] 28.1% | [3] -2.1% | [4] 30.9% | [5] -7.3% | [6] 21.4%

CCOc1ccc(NC(=O)CCCCCCCCC(=O)Nc2ccc(OCC)cc2)cc1
inactive: [1] 6.8% | [2] 3.2% | [3] -11.8% | [4] -1.9% | [5] -4.8% | [6] 19.8%

Cn1nc(-c2cccc(N)c2)cc1Cl
inactive: [1] -17.6% | [2] -10.4% | [3] 3.75% | [4] -39.5% | [5] -15.6% | [6] 2.95%

— PubChem BioAssay (NCI)
